The panel holds about 83,000 compounds, 20% with a hit somewhere; the sample as a whole holds those more often.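 Percent growth is the endpoint: 0 to 100 indicates growth inhibition (40 means 60% inhibition), 0 means no net growth, and negative values indicate cell death.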 Values without a mark were called inactive. Activity calls are given as the source filed them. The calls were made as follows: active = growth percent below 10; inactive = the rest.
system: SW-620 colon; test: NCI-60 one-dose screen, 48 h (100 = growth as untreated, 0 = no growth, -100 = all killed); settings: 10 µM unless noted

SMILES | growth
COC(=O)c1cc(-c2ccc(S(C)(=O)=O)cc2)[nH]c1N/N=C/c1c(Cl)cccc1Cl | 15%
Cc1cccnc1NC(=S)Nc1ncccc1C | 111%
O=C(c1ccc(-c2ccccc2)cc1)c1ccc([N+](=O)[O-])cc1 | 101%
O=Nc1c(-c2c(O)[nH]c3ncccc23)[nH]c2ccccc12 | 62.8%
CO[C@H]1/C=C(/C)CCC[C@H](C)[C@H](O)[C@@H](C)C(=O)C(C)(C)[C@@H](O)CC(=O)O[C@@H]1/C(C)=C/c1csc(C)n1 | 33.8%
COc1ccc(-c2nc(/C=C3\SC(=NCc4ccccc4)NC3=O)c3ccccn23)cc1 | -55.5% (active)
COc1ccc2c3c([nH]c2c1)C(=O)c1nc(C)ccc1C3=O | 42.8%
COc1cc(-c2cc(-c3ccc(N(C)C)cc3)nc(N3CCC(O)CC3)c2C#N)cc(OC)c1OC | 21.1%
Cn1ccc2c3c(ccc21)CC3=O | 108%
COc1ccc2[nH]cc(C(c3cc(F)cc(F)c3)c3c[nH]c4ccc(OC)cc34)c2c1 | 81.6%
CCOC(=O)CNP(=O)(OC[C@@H](Cc1ccccc1)NC(=O)c1cc2ccccc2s1)Oc1ccccc1 (some centres undefined) | 47.3%
N#Cc1c(NC(=O)c2ccccc2)sc2c1CCC(=O)C2 | 11.6%
O=C1Nc2ccccc2/C1=C\c1nc(-c2ccccc2)n2ccccc12 | 103%
COc1ccc2c(c1)[n+]([O-])c(C(=O)/C=C/C=C(\Cl)c1cc(OC)c(OC)c(OC)c1)c(C)[n+]2[O-] | 103%
CCn1c(SCC(=O)c2ccc(Br)cc2)nnc1-c1ccncc1 | 102%
O=C(Nc1ccc(NC(=O)c2cc(=O)[nH]c3ccccc23)cc1)Nc1cccc(C(F)(F)F)c1 | 59.6%
Cc1ccc(S(=O)(=O)N2CCCC2CO)cc1 (centres undefined) | 96.8%
COc1cccc(CNc2ncnc3c2ncn3C2OC(CO)C(O)C2O)c1O (centres undefined) | 6.4% (active)
CN(CCOc1ccc(C#N)cc1)CCOc1ccc(C#N)cc1 | 57.8%
CC(C)n1cnc2c(=S)nc[nH]c21 | 103%

SMILES | growth
Cc1nc(-c2ccccc2)cc2c(O)c(C(=O)NN)[nH]c(=O)c12 | 97.5%
CCOC(=O)c1nc(Nc2ccc(NC(=O)Nc3ccc(F)cc3)cc2)c2ccccc2n1 | 96.9%
C1=CN2CC(c3ccccc3)=NNC2c2ccccc21 (centres undefined) | 96.7%
Nc1ncnc2c1N=C(c1ccc3c(c1)OCO3)CC(c1ccc([N+](=O)[O-])cc1)N2 (centres undefined) | 81.5%
O=C1c2cccc(NCCN=Cc3cc(O)ccc3O)c2C(=O)c2c(NCCN=Cc3cc(O)ccc3O)cccc21 | -68.7% (active)
COC(=O)c1cc(-c2ccccc2)[nH]c1N/N=C/c1c(Cl)cccc1Cl | 13.3%
O=C(N/N=C/c1ccc(F)cc1)c1ccc(C(F)(F)F)nc1Nc1cccc(C(F)(F)F)c1 | 5.48% (active)
CCOc1nc(-c2ccccc2)cc2c(O)c(C(=O)NN)[nH]c(=O)c12 | 97.4%
O=C(Nc1ccc(-c2nc(N3CCOCC3)c3cccn3n2)cc1)Nc1cccnc1 | 8.71% (active)
O=C1CNC(c2ccccc2)C(c2ccccc2)N1 (centres undefined) | 98.5%
COc1cc(CNS(=O)(=O)c2ccc(C)cc2)ccc1OCc1cn(-c2ccc(Br)cc2)nn1 | 99.1%
NC(=O)c1c(NC(=O)c2ccccc2)sc2c1CCC(=O)C2 | 15.5%
CCCc1cc(NC)nc(S(=O)(=O)CC)n1 | 105%
COC(=O)c1c2c(c(C)[n+]([O-])c1C)C(=O)C=C(NCc1ccc(OC)cc1)C2=O | 0.249% (active)
COC(=O)c1c2c(c[n+]([O-])c1C)C(=O)C(NCc1ccccc1)=CC2=O | -19% (active)
C=CCc1c2c(c(OC)c3ccoc13)C(=O)/C(=C/c1ccccc1OC)O2 | 47.2%
COc1cc(CNS(=O)(=O)c2ccc(C)cc2)ccc1OCc1cn(-c2ccc(F)cc2)nn1 | 98.6%
Cc1ccc(Cl)cc1Nc1nc(C(F)(F)F)ccc1C(=O)N/N=C/c1cccnc1 | 22.7%
O=C(O)/C(=C\c1ccc(Cl)cc1)c1ccc(Cl)cc1 | 106%
Cc1cc(N)c2cc(NC(=O)/C=C\c3ccccc3Cl)ccc2n1 | -91.2% (active)

system: MCF7 breast; test: as above; settings: 10 µM unless noted

SMILES | growth
COC(=O)c1cc(-c2ccc(S(C)(=O)=O)cc2)[nH]c1N/N=C/c1c(Cl)cccc1Cl | -5.62% (active)
Cc1cccnc1NC(=S)Nc1ncccc1C | 82.9%
O=C(c1ccc(-c2ccccc2)cc1)c1ccc([N+](=O)[O-])cc1 | 95.9%
O=Nc1c(-c2c(O)[nH]c3ncccc23)[nH]c2ccccc12 | 67.8%
CO[C@H]1/C=C(/C)CCC[C@H](C)[C@H](O)[C@@H](C)C(=O)C(C)(C)[C@@H](O)CC(=O)O[C@@H]1/C(C)=C/c1csc(C)n1 | 20.4%
COc1ccc(-c2nc(/C=C3\SC(=NCc4ccccc4)NC3=O)c3ccccn23)cc1 | -62.2% (active)
COc1ccc2c3c([nH]c2c1)C(=O)c1nc(C)ccc1C3=O | 41%
COc1cc(-c2cc(-c3ccc(N(C)C)cc3)nc(N3CCC(O)CC3)c2C#N)cc(OC)c1OC | 0.557% (active)
Cn1ccc2c3c(ccc21)CC3=O | 107%
COc1ccc2[nH]cc(C(c3cc(F)cc(F)c3)c3c[nH]c4ccc(OC)cc34)c2c1 | 55.4%
CCOC(=O)CNP(=O)(OC[C@@H](Cc1ccccc1)NC(=O)c1cc2ccccc2s1)Oc1ccccc1 (some centres undefined) | 51.2%
N#Cc1c(NC(=O)c2ccccc2)sc2c1CCC(=O)C2 | 4.73% (active)
O=C1Nc2ccccc2/C1=C\c1nc(-c2ccccc2)n2ccccc12 | 52.9%
COc1ccc2c(c1)[n+]([O-])c(C(=O)/C=C/C=C(\Cl)c1cc(OC)c(OC)c(OC)c1)c(C)[n+]2[O-] | 83.4%
CCn1c(SCC(=O)c2ccc(Br)cc2)nnc1-c1ccncc1 | 92.6%
O=C(Nc1ccc(NC(=O)c2cc(=O)[nH]c3ccccc23)cc1)Nc1cccc(C(F)(F)F)c1 | 70.7%
Cc1ccc(S(=O)(=O)N2CCCC2CO)cc1 (centres undefined) | 91.3%
COc1cccc(CNc2ncnc3c2ncn3C2OC(CO)C(O)C2O)c1O (centres undefined) | 65.5%
CN(CCOc1ccc(C#N)cc1)CCOc1ccc(C#N)cc1 | 211%
CC(C)n1cnc2c(=S)nc[nH]c21 | 106%

SMILES | growth
Cc1nc(-c2ccccc2)cc2c(O)c(C(=O)NN)[nH]c(=O)c12 | 77.8%
CCOC(=O)c1nc(Nc2ccc(NC(=O)Nc3ccc(F)cc3)cc2)c2ccccc2n1 | 96.5%
C1=CN2CC(c3ccccc3)=NNC2c2ccccc21 (centres undefined) | 67.3%
Nc1ncnc2c1N=C(c1ccc3c(c1)OCO3)CC(c1ccc([N+](=O)[O-])cc1)N2 (centres undefined) | 63.2%
O=C1c2cccc(NCCN=Cc3cc(O)ccc3O)c2C(=O)c2c(NCCN=Cc3cc(O)ccc3O)cccc21 | -59.6% (active)
COC(=O)c1cc(-c2ccccc2)[nH]c1N/N=C/c1c(Cl)cccc1Cl | -38.2% (active)
O=C(N/N=C/c1ccc(F)cc1)c1ccc(C(F)(F)F)nc1Nc1cccc(C(F)(F)F)c1 | -18.6% (active)
CCOc1nc(-c2ccccc2)cc2c(O)c(C(=O)NN)[nH]c(=O)c12 | 127%
O=C1CNC(c2ccccc2)C(c2ccccc2)N1 (centres undefined) | 91.8%
COc1cc(CNS(=O)(=O)c2ccc(C)cc2)ccc1OCc1cn(-c2ccc(Br)cc2)nn1 | 88%
NC(=O)c1c(NC(=O)c2ccccc2)sc2c1CCC(=O)C2 | 4.2% (active)
CCCc1cc(NC)nc(S(=O)(=O)CC)n1 | 92.1%
COC(=O)c1c2c(c(C)[n+]([O-])c1C)C(=O)C=C(NCc1ccc(OC)cc1)C2=O | -55.1% (active)
COC(=O)c1c2c(c[n+]([O-])c1C)C(=O)C(NCc1ccccc1)=CC2=O | -58.3% (active)
C=CCc1c2c(c(OC)c3ccoc13)C(=O)/C(=C/c1ccccc1OC)O2 | 32.6%
COc1cc(CNS(=O)(=O)c2ccc(C)cc2)ccc1OCc1cn(-c2ccc(F)cc2)nn1 | 85.9%
Cc1ccc(Cl)cc1Nc1nc(C(F)(F)F)ccc1C(=O)N/N=C/c1cccnc1 | 11.7%
O=C(O)/C(=C\c1ccc(Cl)cc1)c1ccc(Cl)cc1 | 92.9%
Cc1cc(N)c2cc(NC(=O)/C=C\c3ccccc3Cl)ccc2n1 | -82.4% (active)
